Screening data: PubChem, several laboratories
Jurkat NFkB inh – inhibitors of induced NF-kB luciferase reporter, primary screen, TCR NF-kB activation inhibitor project, cell-based, luminescence, uHTS | Jurkat, PMA/ionomycin-induced NF-kB luciferase reporter | inhibition, % at 4 µM | 0.53% of 330,000 active; in the data active = inhibition above about 50%
esBAF inh – Bmi1 luciferase reporter increase in mESCs, primary screen, esBAF inhibitor project, mouse ES cells, Bmi1 luciferase knock-in, single point; 24 h; 100% = twice the neutral-well signal; reporter increase, % at 12.5 µM; 2% of 350,000 active; AID 602393, 2012; in the data active = activation above about 40%;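 also: a rise in the Bmi1 reporter signal indicates esBAF inhibition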
Gli-Sufu block – Gli-Sufu pathway antagonists, primary screen, luciferase luminescence, Sufu-KO-LIGHT cells, uHTS; Sufu-KO-LIGHT fibroblasts, Gli luciferase reporter luminescence; inhibition, % at 5 µM; 0.74% of 340,000 active; AID 588413, 2011;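 active = inhibition above about 55%, limit read from the data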
SMARCA2 act – SMARCA2 (BRM) function activators, primary screen, cell-based, luminescence, high throughput; MG213 cells, MMTV-luciferase reporter, dexamethasone, overnight; activation, % at 9.1 µM; 1% of 370,000 active; AID 652017, 2013; in the data active = activation above about 7.8%
697 NFkB inh – inhibitors of PMA/ionomycin-induced NF-kB reporter, 697 cells, primary screen, B-cell NF-kB inhibitor project, cell-based, luminescence, uHTS; 697 B-cell NF-kB luciferase reporter, 16 h; inhibition, % at 4 µM; 0.33% of 330,000 active; AID 435022, 2010; in the data active = inhibition above about 35%
A number is an active result; 0 = inactive; - = no result given. An excerpt weighted towards active compounds, which were near 3.3% of everything screened.

SMILES	Jurkat NFkB inh	esBAF inh	Gli-Sufu block	SMARCA2 act	697 NFkB inh
Cc1cc(C)cc(NC(=O)CSc2nnc(-c3ccccc3C)o2)c1	0	0	0	0	0
CCCc1ccc2oc(C(=O)N(C)Cc3nccs3)c(C)c2c1	0	52	0	0	0
CC(=O)Nc1cccc(-c2nc3ccccc3[nH]2)c1	0	0	0	0	0
CCOC(=O)Cc1cnc(NC(=O)c2ccccc2)s1	0	51	0	0	0
CC1CCCC(C)N1CCCNC(=O)c1ccc2nc(N3CCOCC3)sc2c1 (stereo not drawn)	0	0	0	0	0
COc1cc(O)sc1C=Nc1ccc(Cl)cc1	0	54.7	0	0	0
CN1C(=O)c2cc(NC(=O)c3ccccc3)ccc2OC[C@H]2O[C@H](CC(=O)NCC3CC3)CC[C@@H]21	-	0	-	-	-
CC(=O)c1cccc(OCc2cc(C(=O)NCc3nc(C)c(C)s3)no2)c1	0	48	0	0	0
CNc1cncc(-c2cnn(CC(C)C)c2)n1	-	43	-	0	-
Cc1ccc(-c2csc(NC(=O)CSC3=NCCS3)n2)cc1	0	45	0	0	0
COc1ccc(NC(=S)c2ccccc2)cc1	0	61	0	0	0
CCCN1C[C@@H](C)[C@H](OC)CN(C)C(=O)c2ccc(NC(=O)c3ccc(F)cc3)cc2OC[C@@H]1C	-	0	-	-	-
O=C(NC(=S)Nc1ncccn1)c1ccc(F)cc1	0	62	0	0	0
COc1ccc(NC(=O)N(C)C[C@@H]2Oc3c(NC(=O)c4cnccn4)cccc3C(=O)N([C@@H](C)CO)C[C@@H]2C)cc1	-	0	-	-	-
C[C@H](CO)N1C[C@H](C)[C@@H](CN(C)C(=O)NC2CCCCC2)Oc2ccc(NC(=O)CCN3CCOCC3)cc2CC1=O	-	0	-	-	-
CCN(CC)CCn1c(NC(=O)c2ccc(C)cc2)nc2ccccc21	0	0	0	0	0
Cc1ccccc1NC(=O)c1ccc(CSc2ncccn2)cc1	0	46	0	0	0
C[C@@H]1CCCCO[C@H](CN(C)C(=O)c2ccccc2)[C@H](C)CN([C@H](C)CO)C(=O)c2cc(NC(=O)C3CCCCC3)ccc2O1	-	0	-	-	-
CCOC(=O)N1CCN(C(=O)c2ccc3oc(CCCc4ccccc4)nc3c2)CC1	0	81	0	0	0
CCOc1ccc(CCNC(=O)c2cc([N+](=O)[O-])ccc2N2CCOCC2)cc1OCC	0	-	0	7.9	0
C[C@@H]1CN([C@H](C)CO)C(=O)c2cccc(NC(=O)C3CC3)c2O[C@H]1CN(C)Cc1ccc2c(c1)OCO2	-	0	-	-	-
Cc1cc2ncn(CCOc3ccccc3)c2cc1C	0	83.1	0	0	0
CCC(=O)Nc1ccc(NC(=O)c2cc3ccccc3o2)c(OC)c1	0	43	-	0	0
COc1ccccc1CC(O)CC1c2c(cc3c(c2OC)OCO3)CCN1C (stereo not drawn)	0	0	0	0	0
O=C(CSc1nncs1)Nc1ccc(N2CCCCC2)cc1	0	56.7	0	0	0
SMILES	Jurkat NFkB inh	esBAF inh	Gli-Sufu block	SMARCA2 act	697 NFkB inh
O=C(Nc1ccccc1F)N1C[C@@H]2[C@H](c3ccccc31)[C@@H](CO)N2C(=O)C1CC1	-	49	-	-	-
CC(C)NC(=O)Nc1ccc2c(c1)C(=O)N(C)[C@H]1CC[C@H](CC(=O)Nc3ccccc3)O[C@H]1CO2	-	0	-	-	-
Oc1ccccc1/C=N/Nc1nccnc1Cl	0	0	57	0	0
Cc1ccc2cc(F)c(F)c(F)c2n1	-	0	-	0	-
O=C(C[C@H]1C=C[C@H](NC(=O)c2cccnc2)[C@@H](CO)O1)NCc1ccc(Cl)c(Cl)c1	-	0	-	-	-
NNC(=O)C=C1CCN(c2ncc(C(F)(F)F)cc2Cl)CC1	0	0	0	0	0
COc1cc(/C=C(/C#N)c2nc3ccccc3[nH]2)ccc1OCC(=O)Nc1ccccc1C(C)C	0	0	0	0	0
CO[C@@H]1CN(C)C(=O)c2cc(NC(=O)C3CC3)ccc2OC[C@H](C)N(C(=O)c2cnccn2)C[C@@H]1C	-	0	-	-	-
O=C(NC1CCCCC1)c1cc(-c2ccc(Cl)cc2)on1	0	49.2	0	0	0
COCCNC(=O)c1cc2c(=O)n3cccc(C)c3nc2n1C	0	0	0	0	0
Cc1sc(NC(=S)NC(=O)C(C)(C)C)c(C(N)=O)c1C	0	47	0	0	0
Cc1ccc(/C=N/n2c(-c3ccccc3)n[nH]c2=S)cc1	0	0	0	0	0
O=C(C1CCCCC1)N1CC[C@@H]2[C@@H](CO)Nc3ccc(Br)cc3[C@@H]21	-	0	-	-	-
COc1ccc(S(=O)(=O)N(C)C[C@@H]2OCCCC[C@@H](C)Oc3ccc(NS(=O)(=O)c4ccc(F)cc4)cc3C(=O)N([C@@H](C)CO)C[C@@H]2C)cc1	-	0	-	-	-
COc1cc(NC(=O)c2ccccc2Cl)ccc1NC(=O)c1ccco1	0	51	0	0	0
COc1ccc(N2CCN(C(=O)c3ccc4nc(N5CCCCC5)sc4c3)CC2)cc1	0	62	0	0	0
CCOC(=O)/C=C(/C)N1N=C(c2ccc(OC)cc2)CC1c1cccc([N+](=O)[O-])c1 (stereo not drawn)	0	55	0	0	0
C[C@@H]1CN([C@@H](C)CO)C(=O)c2cc(NC(=O)CCC(F)(F)F)ccc2O[C@@H]1CN(C)Cc1ccc(C(=O)O)cc1	-	0	-	-	-
O=C(CCCN1C(=O)c2ccccc2C1=O)NCCCN1CCOCC1	0	0	0	0	0
COc1ccc(-n2nc(C(=O)NCC(=O)N3CCCC3)c3ccccc3c2=O)cc1Cl	0	59	0	0	0
O=C(COC(=O)C1CC1)Nc1ccc(OC(F)F)cc1	0	0	0	0	0
C[C@H](CO)N1C[C@H](C)[C@@H](CN(C)Cc2ccccc2)OCCCC[C@H](C)Oc2ccc(NC(=O)Nc3ccc(F)cc3)cc2C1=O	-	0	-	-	-
Cn1c(=O)n(CCOc2ccccc2Cl)c2ccccc21	0	78	0	0	0
CCOC(=O)c1sc2nc(CC(=O)OC)nc(N3CCN(c4ccc(OC)cc4)CC3)c2c1C	0	0	0	0	0
Cc1noc(C)c1S(=O)(=O)Nc1ccc2c(c1)C(=O)N([C@@H](C)CO)C[C@H](C)[C@@H](CN(C)S(=O)(=O)c1cccs1)OCCCC[C@@H](C)O2	-	0	-	-	-
COc1ccccc1NC(=O)COC(=O)c1c(C)nn(-c2ccccc2)c1C	0	59	0	0	0
CCn1ccc(C(=O)Nc2ccc(Cl)cn2)n1	0	48.4	0	0	0
O=C(Nc1ccc(F)cc1)c1ccc2snnc2c1	0	45	0	0	0
Cc1ccc(NC(=O)/C(C#N)=C/c2ccc(C)s2)c(C)c1	0	42	0	0	0
CCN(CC)Cc1cc(Nc2c3ccccc3nc3c4ccccc4n(C)c23)cc(CN(CC)CC)c1O	-	0	0	41	-
